# Only some compounds are listed: those with a hit (about 19% of all), similar ones and a draw of the others.
# DT40 TDP1 no CPT: qHTS for Inhibitors of human tyrosyl-DNA phosphodiesterase 1 (TDP1): qHTS in cells in absence of CPT; Potency, µM (top dose mostly 46.2 µM), without a hit: at the highest dose activity change, negative = growth inhibition, usual class: inhibitors; DT40 Tdp1-/- hTDP1 cells, no CPT, ATP luminescence, 48 h; 420,000 compounds, 15% hits; AID 686978, 2013; note: potency is the fitted concentration of half-maximal effect; nearly all actives have a fitted effect of over 55% in size
#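 Cells were dispensed at 400 per well, compounds added by pin tool, plates incubated ≥48 hr at 37 °C, then CellTiter-Glo added for 30 min at room temperature before luminescence reading. Line: DT40 Tdp1-/- complemented with hTDP1; camptothecin omitted.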
# ELG1 repair inh: ELG1-dependent DNA repair inhibition | HEK293T ELG1-luciferase reporter, luminescence, 16 h; DNA damage induced by 5-fluorouridine | Potency, µM (titrated, usually from 46.1 µM), for the others: at the top dose activity change, negative = inhibition, usual class: inhibitors | 330,000 compounds, 2.3% hits | AID 504467; note: potency is the fitted concentration of half-maximal effect; nearly all actives have a fitted effect of over 55% in size
#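 DMSO vehicle served as the neutral condition. Each well held 2,000 cells given 5-fluorouridine plus compound; after 16 hr at 37 °C/5% CO2, ONE-Glo was added and luciferase measured 30 min later.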
# HT1080-NT tox: kills 2HG-producing HT-1080-NT fibrosarcoma cells | HT-1080-NT fibrosarcoma viability, CellTiter-Glo ATP luminescence, 48 h | 360,000 compounds, 1.6% hits | Potency, µM (top dose mostly 46.1 µM), for inactives: top-dose activity, negative = less viability, most hits filed as cytotoxic;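 note: NT is the 2HG producing partner of a matched IDH1 knockdown line; potency is the fitted concentration of half-maximal effect; 0% = DMSO-treated cells and -100% = media-only wells without cells; nearly all actives have a fitted effect of over 55% in size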
#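 Fibrosarcoma NT cells, 750 per well in 5% FBS RPMI, were exposed to compound for 48 hours. Viability: CellTiter-Glo luminescence.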
# IL-1B inflam inh: blocks inflammasome-driven IL-1 beta release; THP-1 LPS/ATP IL-1B secretion, AlphaLISA, 16 h; hits give low values; activity change, % at 57.5 µM; 360,000 compounds, 4.7% hits; in the data active = activity change below about -50%; inconclusive = mostly about -30% to -49%
#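 THP-1 cells pretreated 1 hr with compounds (up to 57.5 uM final), then stimulated with LPS (250 ng/mL final) plus ATP (1.25 mM final); secreted IL-1B measured by AlphaLISA after 16 hr, decreased signal indicating inhibition.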
# HT1080 IDH1KD tx: toxicity to HT-1080 IDH1 knockdown cells (counter line); Potency, µM (titrated, usually from 46.1 µM), for the others: top-dose activity, negative = toxicity, usual class: cytotoxic; HT-1080 IDH1 knockdown viability, ATP luminescence, 48 h; 360,000 compounds, 2% hits;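 note: potency is the fitted concentration of half-maximal effect; 0% = DMSO wells and -100% = cell-free medium wells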
#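 CellTiter-Glo luminescence after 48 h compound exposure at 37 degrees C of IDH1-knockdown HT-1080 cells in 5% FBS RPMI. %Activity scaled between DMSO wells and cell-free media wells, with curves fitted and assigned curve classes.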
# DT40 TDP1 CPT: growth inhibition of DT40 Tdp1-/-;hTDP1 cells with camptothecin (screen for TDP1 inhibitors) | chicken DT40 Tdp1-/-;hTDP1 cells + 20 nM CPT, ATP luminescence, 48 h | Potency, µM (titrated, usually from 46.2 µM), without a hit: top-dose activity change, negative = growth inhibition, actives largely listed as inhibitors | 420,000 compounds, 12% hits; note: potency is the fitted concentration of half-maximal effect; nearly all actives have a fitted effect of over 55% in size
#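 Chicken DT40 Tdp1-/- cells complemented with human TDP1, 400 cells/well, exposed to compounds plus 20 nM camptothecin for at least 48 h at 37 C; viability read as ATP content by CellTiter-Glo luminescence.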
# * = called active by the depositor; ? = inconclusive; nt = not tested or not shown; [ ] = dose if it differs, or a comment. Unless noted, calls come from the whole dose curve; as a rule, active = well fitted curve in the direction sought with a large enough effect; inconclusive = small, poorly fitted or top-dose-only effect, or another doubt; inactive = no such curve, though single readings can be large; an effect the other way counts as inactive or inconclusive. Unless noted, % is set by controls: 0 for no effect and ±100 for the full control effect.
SMILES,DT40 TDP1 no CPT,ELG1 repair inh,HT1080-NT tox,IL-1B inflam inh,HT1080 IDH1KD tx,DT40 TDP1 CPT
CCc1ccc(OC(=O)c2cccnc2)cc1,-9%,23%,0%,8,-1%,-9%
CCCOc1ccccc1NC(=O)c1c(-c2ccccc2)noc1C,8.2µM*,-14%,0%,30,-11%,?
O=C(NCCc1ccc(Cl)cc1)c1ccc2c(c1)N(Cc1cccc(Cl)c1)C(=O)c1ccccc1S2(=O)=O,7.3µM*,nt,nt,nt,nt,?
O=S(=O)(NCC(c1ccco1)S(=O)(=O)c1cccs1)c1ccccc1 (stereo not given),-28%,nt,nt,nt,nt,?
O=C(/C=C1\NC2(CCCC2)Cc2ccccc21)N1CCOCC1,12µM*,-15%,?,-15,?,12µM*
Cc1ccc(C)n1-c1ccc(N2CCOCC2)c([N+](=O)[O-])c1,15µM*,?,-25%,-68*,?,?
CCN1CCN(C(=O)CN(c2ccc(F)cc2)S(=O)(=O)c2ccc(OC)c(OC)c2)CC1,1%,1%,10%,3,-7%,7%
Cc1ccnc(SCC(=O)n2c3c(c4ccccc42)CC(C)CC3)n1 (stereo not given),-28%,?,3%,-2,16%,-1%
CN(CCC#N)C(=O)COC(=O)c1ccc(CNS(=O)(=O)c2ccc(F)c(Cl)c2)cc1,-5%,11%,26%,12,22%,8%
Cc1cccc(Oc2ccc(S(=O)(=O)N3CCCCC3)cc2N)c1,?,?,-14%,27,?,?
COC(=O)c1ccc(SCC(=O)N2CCC(C)CC2)c([N+](=O)[O-])c1,?,2%,-3%,20,-4%,-28%
COc1ccccc1NC(=O)Cn1nnc(-c2ccccc2NS(=O)(=O)c2ccccc2)n1,18µM*,?,-6%,4,-16%,13µM*
O=C(Nc1ccc(Cl)cc1)c1ccc(-n2cccn2)c([N+](=O)[O-])c1,15µM*,-23%,?,-21,-28%,23µM*
Cc1ccc(CNC(=O)Cc2c(C)c3c(cc(C)c4c(C)coc43)oc2=O)cc1,-7%,nt,nt,nt,nt,0%
COc1cccc(CN(C)C(=O)c2cnn(-c3nccc(-c4ccc5c(c4)OCO5)n3)c2C)c1,0%,nt,nt,nt,nt,1%[9.04 µM]
Cc1ccccc1Nc1c(-c2ccc(Cl)cc2)nc2c(C)cccn12,-25%,nt,nt,nt,nt,?
COc1c(-c2coc3cc4c(cc3c2=O)CC(O)C(C)(C)O4)ccc2c1C=CC(C)(C)O2 (stereo not given),0.021µM*,nt,nt,nt,nt,0.046µM*
CC(=O)Nc1ccc(/C(C)=N/Nc2nc(N3CCOCC3)nc(N3CCOCC3)n2)cc1,15µM*,?,3%,-9,5%,?
CC(C)N1C(=O)C(O)(c2c[nH]c3ccccc23)c2ccccc21 (stereo not given),?,nt,nt,nt,nt,-22%
COC(=O)Cn1nc(C)c2c(C)n(-c3ccccc3)nc2c1=O,-1%,nt,nt,nt,nt,-1%
c1ccc(-c2cc(-c3ccccc3)n3ncnc3n2)cc1,29µM*,-20%,1%,-11,-2%,?
Oc1ccc(Br)cc1/C=N/NC(=S)NCCc1ccccc1,16µM*,?,?,-75*,?,?
O=C(N/N=C/c1ccccn1)c1cccc(S(=O)(=O)Nc2ccccc2Cl)c1,16µM*,-13%,-18%,92,?,16µM*
O=c1[nH]c(SCCc2ccccc2)nc2c1CCC2,7.3µM*,nt,1%,-5,4%,?
CCOC(=O)/C(=N\Nc1ccc(OC)cc1)c1csc(Nc2ccccc2)n1,?,16µM*,?,-23,?,?
O=C1C=CCC(/C=C/c2ccccc2)O1 (stereo not given),3.7µM*,18µM*,?,-103*,?,2.3µM*
